Measured values from ChEMBL document CHEMBL4513216, “Probing the Open Global Health Chemical Diversity Library for Multistage-Active Starting Points for Next-Generation Antimalarials” (ACS Infect Dis, 2020).
In all, about 69,000 compounds went through this assay and about 8,600 (12%) showed an effect of 50% or more. The full list was thinned out, with strong results kept by preference.

What follows are compounds tested on Plasmodium berghei (assay: Screen against P. berghei liver stage (PbLuc), transformed with Luciferase, at 10uM). Conditions: tested at 10 uM.
Assay type: functional, HepG2

SMILES | INHIBITION [%]
CCOCC1CN(c2ncccn2)Cc2cnn(CC3CCOCC3)c21 (centres undefined) | 22.5
CCNC(=O)Nc1ncc(-c2cccnc2)s1 | 4.41
COc1ccc2c(c1)CN(C)C(=O)CCN2CC(O)C(F)(F)F (centres undefined) | -8.04
CSCC(CCO)NC(=O)Nc1cc(F)ccc1C (centres undefined) | 50.4
Cc1ccc(F)c(C(=O)Nc2c(C(N)=O)n[nH]c2C)c1 | -18.3
CC(CN1CCCCCC1)NCc1cc(-c2ccco2)on1 (centres undefined) | 59.5
CSc1ncccc1C(=O)N(CCO)Cc1ccccc1 | 21.4
C[C@H](NC(=O)C1CC1)c1nc2cc(-c3ccc(F)cc3)ncn2n1 | 49.6
CCOC(=O)[C@@H]1[C@@H](O)C(=O)N(C)C12CCN(C(=O)c1ccco1)CC2 | -3.5
CC(=O)N[C@@H]1CN(Cc2ccc(F)cc2F)C[C@H]1c1ccc(C)o1 | -14.1
CCOc1ncccc1NC(=O)N1CCCC(CNC(N)=O)C1 (centres undefined) | 22.8
CS(=O)(=O)N1CCN(Cc2cccs2)CC(C(N)=O)C1 (centres undefined) | 8.72
CCc1ccc(CC)c(NCc2cnc(N3CCOCC3)nc2)c1 | -36.4
Cc1ccc(N2CCC3(CCN(C(=O)c4ccnnc4)CC3)CC2)nn1 | -6.21
Cc1nc(C)n(C2CCCN(C(=O)c3c[nH]c(C(C)C)n3)C2)n1 (centres undefined) | 40.9
O=C(NCCN1CCOCC1)c1nc(-c2ccc3[nH]ccc3c2)no1 | -50.8
CCn1cc(C(=O)NCc2csc(C3CC3)n2)c(C)n1 | 67
CC(CNC(=O)c1ccc(Cl)cc1F)N1CCN(C)CC1 (centres undefined) | 25
O=C(c1cc[nH]n1)N(Cc1ccc(F)cc1)CC1CC1 | -24
O=S1(=O)CCC(S(=O)(=O)c2cccc(S(=O)(=O)N3CCOCC3)c2)C1 (centres undefined) | 58.9
O=C1CCC(c2ccc(Cl)cc2)=NN1CN1CCSCC1 | 6.34
CC(C)c1ccsc1C(=O)N1CCCN(Cc2cscn2)CC1 | 2.61
CSC1=Nc2c(cnn2-c2ccccc2)C2=NCCCN12 | 73.9
Cc1ccccc1C(=O)NCc1ccnc(N(C)C)c1 | 24
Cc1cc(NC(=O)CNC(C)(C)c2nc(C)c(C)s2)no1 | 26.6
CCn1cc(NC(=O)NCC(O)c2ccccc2)cn1 (centres undefined) | -30.4
Cc1cc(N2CCC(N(C)C(=O)c3sccc3C)CC2)nc(C)n1 | 68.6

SMILES | INHIBITION [%]
Cc1ccc(-c2cc(CN3CCc4cncnc4C3)on2)cc1 | -8.91
COc1cccc(OCCCc2cncc(C(N)=O)c2)c1 | -10.3
O=C(c1ccncc1)N1CCCC(c2ncncc2-c2ccncc2)C1 (centres undefined) | 12.3
N#Cc1c(C2CC2)cc(-c2ccc(O)cc2)nc1N | -14.9
Cc1noc(C)c1-c1cncc(CC2CCN(C(=O)c3cc[nH]n3)C2)n1 (centres undefined) | 22
CCC(=O)Nc1nnc2n(Cc3cccc(OC)c3)[nH]c(C)c1-2 | -31
CC(O)CNC(=O)CCc1nc2ncccc2[nH]1 (centres undefined) | 26.6
CC(O)CN1CCC(CNCc2cccc(OC(F)(F)F)c2)CC1 (centres undefined) | 35.4
CCN(CC1CCOC1)C(=O)c1ccccc1N1CCOCC1 (centres undefined) | 26.8
CC(NC(=O)NCCCc1n[nH]c(N)c1C#N)c1cccs1 (centres undefined) | 58.2
Cc1ccc(OCc2occc2C(=O)N2C[C@@H]3C(CN(C)C)[C@@H]3C2)cc1 (some centres undefined) | 32.2
O=C(NCc1cccc(F)c1)Nc1ccn(CCN2CCOCC2)n1 | 40.5
O=C1C(Nc2ncccn2)CCN1c1ccccc1OC(F)F (centres undefined) | -10.7
COc1ccc(-c2cc(N)on2)cc1 | -3.34
Fc1cccc(-c2c[nH]c(C3CCCN3)n2)c1 (centres undefined) | -4.62
CCOc1ncccc1NC(=O)C1CCS(=O)(=O)C1 (centres undefined) | 11.9
CN(Cc1ccco1)Cc1ccccc1CNC(=O)c1c[nH]nn1 | -1.28
Cc1nc(-c2cccs2)ccc1C(=O)N1CCN(CC(C)O)CC1 (centres undefined) | 55.4
O=C(NCc1cc[nH]n1)N1CCN(c2ccccc2Cl)CC1 | 39.2
COCc1nc2cc(NCc3csc(C)n3)ccc2o1 | 14.9
CCOc1cc(CNCc2ncc[nH]2)c(Cl)cc1OC(C)C | 33.1
CC(C)c1nc2n(n1)CC(NCC(=O)NCCC1=CCCCC1)CC2 (centres undefined) | 51.1
Cc1nc(C)n(CC2CCCCN2CC(=O)NC(C2CC2)C2CC2)n1 (centres undefined) | -24.2
O=C(c1cnccn1)N1CCC(F)(F)C2(CCN(c3ccccn3)C2)C1 (centres undefined) | 12.1
Cc1ccc(C(=O)NCCCn2cccn2)c(=O)[nH]1 | -1.98
O=C(CCN1CCOCC1)Nc1cccc(CNCc2ccsc2)c1 | -1.79
Cc1cnn(CCNCC(=O)NCCOc2ccccc2)c1 | 57.2
